Screens (PubChem)
Compounds with a hit are over-represented: about 1.9% of the library has one in this group of screens.
TNF death inh = blocks TNF-alpha induced death of Jurkat FADD-/- cells | activation (protection from cell death), % at 10 µM | Jurkat FADD-/- TNF necroptosis rescue, ATP luminescence, 24 h; 0 = TNF only, 100 = no-TNF cells | actives 0.068% (n = 220,000);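 active = activation, meaning protection from cell death, of at least 50% relative to plate controls; inactive = activation below 50%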;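 also: necroptosis triggered by 40 ng/mL TNF-alpha added together with compound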
Hsp70 activator = Hsp70 transcriptional activation, primary screen | activation, % at 10 µM | actives 0.04% (n = 200,000) | HeLa Hsp70 promoter luciferase reporter, luminescence; scaled: vehicle 0, proteasome-inhibitor control 100%;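 active = activation above the mean across all tested compounds plus 3 SD, cutoff set per campaign, cut at about 5.5% in these data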;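 also: 100% = MG132 at 30 µM as the positive control and 0% = DMSO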
zVAD death inh = L929 zVAD cell death inhibition; L929 zVAD necroptosis rescue, ATP luminescence, 24 h; with zVAD 60 µM; AID 1377; viability rescue, % at 10 µM; actives 0.38% (n = 220,000);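 active = activation, scaled between plate controls, above about 75%, limit read from the data; inactive = activation under that limit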;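 also: 0% = zVAD with DMSO and 100% = DMSO alone without zVAD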
HSF1 activator = increases HSF-1 driven luciferase reporter signal. NIH3T3-HGL HSF-1 luciferase reporter, MG132, 8 h; 100% = twice DMSO control signal. activation, % at 9 µM. actives 1.7% (n = 300,000);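 active = mean replicate activation of at least 50% with a set share of replicates each reaching 50%; inconclusive = only one of those two conditions met; inactive = mean below 50% and too few replicates reaching it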;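 also: 0% = median of the neutral control wells and 100% = twice that signal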
Starred values were filed as active, the others as inactive; ? = inconclusive; / = not tested or not shown.

SMILES | TNF death inh | Hsp70 activator | zVAD death inh | HSF1 activator
COCCNc1c([N+](=O)[O-])c(=O)n(-c2ccccc2)c2ccccc12 | 1 | 0 | 0 | 69*
COc1ccc(NC(=O)c2[nH]c(C)c(C(C)=O)c2C)cc1Cl | -1 | 0 | 2 | 36
COc1cc(C(=O)NCCc2ccc(F)cc2)ccc1OCC(=O)N1CCOCC1 | / | / | / | 54*
C/C(=N\Nc1cccc2cccnc12)c1ccccn1 | -1 | 0 | 1 | 49
CCOC(=O)c1c(N2C(=O)C3C4C=CC(O4)C3C2=O)sc2c1CCCC2 (centres undefined) | -1 | 0 | 0 | 104*
COc1cccc(/C=C/C(=O)c2cccc([N+](=O)[O-])c2)c1 | 0 | 0 | -1 | 1
Cc1cccc(-n2ccc(=O)c(C(=O)Nc3ccc(S(=O)(=O)Nc4nccc(C)n4)cc3)n2)c1 | / | / | / | -7
Cc1occc1C(=O)N/N=C/c1ccc(OCc2ccccc2)cc1 | 4 | / | 1 | 53*
CC(=O)Nc1ccc(NC(=O)Nc2ccc(C)cc2C)cc1 | 1 | 0 | 1 | 23
Cc1ccc(Nc2nc(N)nc(CSc3ncccn3)n2)cc1 | -3 | 0 | -1 | 66*
Cc1ccc(Cl)cc1NC(=S)NN | 2 | / | 0 | 1
COc1ccc(C(=O)Nc2cc(C(F)(F)F)ccc2-n2cnc3ccccc32)cc1 | 3 | 0 | 0 | 65*
COc1ccc(NC(=O)c2[nH]c(C)c(C(C)=O)c2C)cc1S(=O)(=O)Nc1ccc(Br)cc1 | -4 | / | 0 | 89*
Cc1ccc(C)c(N=Nc2ccc(O)c3ncccc23)c1 | -13 | 0 | 49 | -27
CS(=O)(=O)c1ccc(Cl)c(NC(=O)C2CCCN(C(=O)c3ccc(Cl)cc3)C2)c1 (centres undefined) | / | / | / | -3
CCn1cnc2cc(NS(=O)(=O)c3ccc(C)cc3)ccc21 | 2 | 0 | 0 | 48
CCOc1ccc(N2CC(C(=O)N3CCc4ccccc43)CC2=O)cc1 (centres undefined) | / | / | / | 52*
Cn1cc(Br)c(C(=O)Nc2sc3c(c2C#N)CCC3)n1 | 0 | / | 0 | -5
CCCOc1cccc(-c2cc(C(=O)NN)c3ccccc3n2)c1 | 1 | 0 | 0 | 9
O=C1S/C(=C\c2ccc(N3CCOCC3)o2)C(=O)N1Cc1c(F)cccc1Cl | -9 | 0 | 2 | 251*
C/C=C1\COC(C(=O)NCc2ccccc2)(C(F)(F)F)C=C1C=C(C)C (centres undefined) | / | / | / | 153*
Cc1ccc(C)c(OCc2nc(-c3cccnc3)no2)c1 | 0 | 0 | 0 | 12
Clc1c(CSc2nc3ccccc3o2)nc2ccccn12 | 1 | 0 | 1 | 87*
O=C(CCCN1C(=O)S/C(=C\C=C\c2ccccc2)C1=O)Nc1ccc(C(=O)O)cc1 | / | / | / | 28
Cc1ccc(-n2ncc3ccccc3c2=O)cc1Cl | -1 | 0 | 17 | 88*
SMILES | TNF death inh | Hsp70 activator | zVAD death inh | HSF1 activator
COc1ccc(NC(=O)C(NCC(C)C)c2ccccc2)cc1Cl (centres undefined) | 2 | 0 | 1 | 71*
Cc1cc(Cl)n2c(nc3cc(F)c(F)cc32)c1C#N | -13 | 4 | -1 | 179*
O=C(CN(CC1CCCO1)C(=O)CNS(=O)(=O)c1ccc(F)cc1)NC1CCCC1 (centres undefined) | / | / | / | 63*
O=c1c2ccccc2nnn1COc1cccc(Cl)c1 | 2 | 0 | 0 | 74*
CC(C)NC(=O)NC(=O)CSc1nnc(COc2ccccc2Cl)o1 | -3 | -1 | 1 | 25
COc1nc(Nc2cccc(C(F)(F)F)c2)nc(OC)n1 | 0 | 1 | 1 | 59*
N/C(=N\OC(=O)C1CCCCC1)c1ccc(Br)cc1 | / | / | / | 57*
COc1cccc(/C=C/C(=O)c2cccc([N+](=O)[O-])c2)c1OC | -5 | 0 | 0 | 58*
CC(OC(=O)c1ccc(-c2ccc([N+](=O)[O-])cc2)o1)C(=O)NC(N)=O (centres undefined) | 0 | / | 0 | 17
COc1ccc(C(=O)/C=C/c2ccc(OCc3ccccc3)cc2)cc1CSCC(=O)O | / | / | / | 55*
C/C=C(\C)CN1CCCC(N(C)CCc2ccc(OC)c(OC)c2)C1 (centres undefined) | / | / | / | -15
O=C(OCC(=O)N1CCc2ccccc21)c1cccnc1 | -3 | 0 | 0 | 8
Cc1ccc(O)c(NC(=O)CSc2n[nH]c(-c3ccccc3)n2)c1 | / | / | / | 109*
CN(CC(=O)Nc1ccc(F)cc1)C(=O)COC(=O)c1ccc(-c2ccccc2)cc1 | / | / | / | 9
COc1ccc(C2=NOC(Cn3nc(C(=O)O)cc3-c3ccccc3)C2)cc1 (centres undefined) | / | / | / | -6
CCOC(=O)c1c(NC(=O)COc2ccc3ccc(=O)oc3c2)sc(C(=O)N(C)C)c1C | / | / | / | 9
CC(C)c1ccc2c(c1)[C@H]1OCC[C@H]1[C@@H](c1cccs1)N2 | -6 | 0 | 1 | 122*
Cc1ccc(-c2nnc(SCC(=O)N/N=C/c3c(C)nn(-c4ccccc4)c3C)n2-c2ccccc2)cc1 | 1 | 0 | 1 | 18
O=C(N/N=C/c1ccccn1)c1cc(-c2ccc(Br)cc2)nc2ccccc12 | -20 | / | 6 | 169*
CCOCCCNS(=O)(=O)c1ccc(NC(=O)Cc2c(F)cccc2Cl)cc1 | 3 | 0 | 1 | -11
O=C1COc2ccc(C(=O)c3ccccc3C(=O)NCc3ccccc3)cc2N1 | -1 | 0 | 0 | -21
CC(C)CN1C(=O)NC(NS(=O)(=O)c2ccc(N)cc2)(C(F)(F)F)C1=O (centres undefined) | 1 | 0 | 0 | 14
Cc1cc(C)n(CC(O)COc2ccc(Cl)cc2Cl)n1 (centres undefined) | / | / | / | 64*
Cc1sc(NC(=O)c2ccc(Cl)s2)c(C(N)=O)c1C | 2 | 1 | 0 | 30
CC(C)OC(=O)CSc1nnc(-c2ccc(Cl)cc2Cl)o1 | 0 | 0 | 1 | 75*
SMILES | TNF death inh | Hsp70 activator | zVAD death inh | HSF1 activator
Cc1ccc(C2=Nc3ccccc3SC(c3cccc([N+](=O)[O-])c3)C2)cc1 (centres undefined) | -8 | / | 1 | 67*
CC(=O)c1cccc(-n2nnnc2SCC(=O)N2CCCC2)c1 | 0 | 0 | 0 | -2
COc1ccc(Cl)cc1NC(=O)C(OC)c1ccccc1 (centres undefined) | 1 | 0 | 0 | 13
CCC1(C)NC(=O)N(CC(=O)N2N=C(c3ccccc3)CC2c2ccc(OC)cc2)C1=O (centres undefined) | 1 | 0 | 2 | 11
CC(=O)N1CCN(C(=S)NC(=O)c2ccc(S(=O)(=O)N3CCOCC3)cc2)CC1 | 1 | 0 | 0 | 0
COCCN1CCN(C(=O)c2cc(COc3cc(C)ccc3C)on2)CC1 | / | / | / | 30
CC1CCCN(C(=O)c2ccccc2OC2CCN(S(C)(=O)=O)CC2)C1 (centres undefined) | 0 | 0 | 0 | 64*
COc1ccc(NC(=O)N2CCCc3ccccc32)cc1 | 0 | -1 | 0 | 2
COc1ccc(Oc2ccc(/C=C/C(=O)c3ccc(O)cc3)cc2[N+](=O)[O-])cc1 | -13 | 0 | / | 77*
COc1ccc(C2=NOC(CN3C(=O)c4ccccc4S3(=O)=O)C2)cc1 (centres undefined) | 1 | 1 | 0 | 72*
CN(CC(=O)Nc1cccc(F)c1)C(=O)c1ccc(COc2ccccc2)o1 | / | / | / | 4
CC(C)CC(NS(=O)(=O)c1ccc2c(c1)oc(=O)n2C)C(=O)NC1CCCc2ccccc21 (centres undefined) | -1 | 0 | 1 | 62*
